Assay outcomes: PubChem BioAssay, several laboratories
GSH bead fluor – compound fluoresces at 488/530 nm on GSH beads | GSH beads flow cytometry, compound fluorescence 488/530 nm; hits give high values | fluorescence (KMESF) at 10 µM | 190,000 tested, 0.25% active | AID 1776; in the data active = fluorescence above about 89;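 note: glutathione beads carrying GST-tagged Bcl family fusion proteins plus one bare bead set; values are compound well signal with DMSO vehicle wells as background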
HMGR II inh – blocks class II HMG-CoA reductase of Enterococcus faecalis; 190,000 tested, 0.41% active; inhibition, % at 10 µM; purified E. faecalis HMGR, NADPH absorbance 340 nm kinetic; AID 1066;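 active = inhibition above a set limit, the median over all tested compounds plus 3 SD, cut at about 9.5% in these data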;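 note: enzyme runs in reverse so mevalonate oxidation gives rising NADPH absorbance; 0% = complete reaction with DMSO and 100% = background rate lacking mevalonate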
EP2 mod – modulators of human EP2 prostaglandin E2 receptor; 260,000 tested, 0.83% active; induction, % at 25 µM; P43116; AID 940; EP2-expressing cells, cAMP HTRF FRET, PGE2 co-stimulation;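 active = compounds whose cAMP rise, as percent of the full-agonist control response, exceeds 60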;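 note: rat C6 glioma line stably carrying human EP2 under a CMV promoter; the protocol text gives 20 µM as final concentration; 100% = response of wells given 1 µM PGE2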
Target sequence (P43116 whole entry, looked up): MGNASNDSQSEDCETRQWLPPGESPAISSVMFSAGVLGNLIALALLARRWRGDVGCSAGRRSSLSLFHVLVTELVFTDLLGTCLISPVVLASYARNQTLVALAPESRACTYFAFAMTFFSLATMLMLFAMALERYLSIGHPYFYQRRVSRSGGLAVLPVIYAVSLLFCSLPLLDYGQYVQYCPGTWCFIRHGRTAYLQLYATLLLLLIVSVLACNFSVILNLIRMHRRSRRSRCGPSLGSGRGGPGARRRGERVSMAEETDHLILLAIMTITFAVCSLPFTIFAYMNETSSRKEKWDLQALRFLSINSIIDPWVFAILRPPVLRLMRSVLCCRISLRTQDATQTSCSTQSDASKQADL
PGE2 EP2 inh – blocks the human prostaglandin E2 receptor EP2; AID 1422; 260,000 tested, 0.52% active; inhibition, % at 25 µM; C6 glioma cells expressing human EP2, cAMP TR-FRET; cells stimulated with saturating PGE2; P43116;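 active = percent inhibition above 40 after rounding to a whole number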;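 note: rat C6 glioma host cells with rolipram phosphodiesterase inhibitor present; the protocol text gives 20 µM as final concentration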
Avidin bead fluor – avidin bead compound fluorescence profile; Avidin beads, compound fluorescence 488/530 nm, flow cytometry; hits give high values; fluorescence (KMESF) at 10 µM; 220,000 tested, 0.38% active; AID 1775; in the data active = fluorescence above about 47
* marks the source's active call; other numbers are inactive results; . = no result given. Hits are enriched below; roughly 2.1% of the tested compounds scored in any of these assays.

SMILES | GSH bead fluor | HMGR II inh | EP2 mod | PGE2 EP2 inh | Avidin bead fluor
Cn1c(=O)c2c(nc(N3CCOCC3)n2Cc2cccc3ccccc23)n(C)c1=O | . | . | -9.7 | 7.7 | .
COc1ccc(C(=O)Nc2nc(-c3cccs3)cs2)cc1 | 50 | -3.0 | -22.1 | 42.6* | 2
COc1cccc(OCc2cc(/C=N/Nc3ccc(C(=O)O)cc3)ccc2OC)c1 | . | . | 62.1* | 9.3 | 7
Nc1cc2nsnc2cc1Br | 10 | 3.4 | -200.9 | 137.9* | 7
CCc1ccc2[nH]c(=O)c(CN(CC3CCCO3)S(=O)(=O)c3ccc(Cl)cc3)cc2c1 (stereo unspecified) | . | . | 18.7 | 12.5 | .
N#C/C(=C(/O)c1ccc([N+](=O)[O-])o1)c1nc2ccccc2[nH]1 | . | . | -43.2 | 17.1 | 8
NC(=O)Cn1nnc(-c2ccc(Cl)cc2)n1 | . | . | -10.1 | 3.7 | .
CS(=O)(=O)c1sc2nc(-c3cccs3)cc(-c3ccccc3)c2c1N | 12 | 1.6 | 26.2 | 48.8* | 9
CC(C)(C)C1CCC(OC(=O)c2cncc(Br)c2)CC1 (stereo unspecified) | 10 | -8.8 | 12.3 | 7.1 | 12
CC(C)=CC(=O)OCC(=O)Nc1ccccc1Cl | 266* | -3.1 | 11.7 | 3.6 | 7
c1ccc2c(c1)C(=Nn1cnnc1)c1ccccc1-2 | 33 | 1.3 | -10.1 | 28.4 | 9
COc1ccc(Nc2nc(OC)nc(OC)n2)cc1 | . | . | -27.4 | 5.1 | .
CCOc1ccc(-c2nn[nH]n2)cc1 | 275* | -1.1 | 13.7 | 4.7 | 8
CCOc1ccc(S(=O)(=O)N(C)CCO)cc1-c1nc2c(C(C)(C)C)nn(C)c2c(=O)[nH]1 | 37 | 24.9* | 0.8 | . | 10
O=C(OCc1ccc(Cl)cc1)c1cccnc1Cl | 15 | -0.2 | -34.0 | 12.5 | 13
Cc1ccc(S(=O)(=O)N(Cc2ccccc2)c2ccccc2C(=O)Nc2ccccc2C(=O)NCc2ccco2)cc1 | 22 | 3.8 | 47.0 | 2.5 | 11
CCOc1ccc(/C(O)=C2/C(=O)C(=O)N(CC3CCCO3)C2c2ccco2)cc1 (stereo unspecified) | 20 | 28.6* | 32.9 | 16.1 | 6
CCN(CC)CCN(Cc1cc2ccc(C)cc2[nH]c1=O)C(=O)Nc1ccccc1 | . | . | -26.4 | 12.2 | .
COCCN1CC2=C(C1=O)C(c1cccc(OC)c1)NC(=O)N2 (stereo unspecified) | . | . | -5.2 | 5.0 | .
Cc1cc(C)c2[nH]c(=O)c(C(c3nnnn3C3CCCCC3)N3CCN(C)CC3)cc2c1 (stereo unspecified) | . | . | 3.3 | 10.9 | .
O=C(CN1CCC(n2nnc3ccccc3c2=O)CC1)N1CCCCCC1 | . | . | -4.3 | 3.2 | .
COc1ccc(Br)cc1/C=N/Nc1cccc(C(=O)O)c1 | 12 | -8.1 | 11.6 | 2.6 | 78*
COc1ccc(N2CCN(Cn3nc4c5ccccc5ncn4c3=O)CC2)cc1 | . | . | -71.8 | 8.1 | .
COC(=O)c1cc(NC(=O)c2ccccc2)c(=O)oc1/C=C/Nc1ccc(Oc2ccccc2)cc1 | 161* | -1.6 | 18.7 | 3.9 | 80*
O=C(c1cccs1)c1no[n+]([O-])c1C(=O)c1cccs1 | 31 | 1.5 | -17.2 | 129.6* | 9
SMILES | GSH bead fluor | HMGR II inh | EP2 mod | PGE2 EP2 inh | Avidin bead fluor
COc1ccc(C(=O)c2no[n+]([O-])c2C(=O)c2ccc(OC)cc2)cc1 | 36 | -1.6 | -1.3 | 64.7* | 13
NC(=O)CN1N=C(c2ccccc2)Cn2c(cc3sccc32)C1=O | . | . | -25.4 | . | .
N#Cc1c(N)nc2c3c(sc(=N)c2c1N)NC(=O)CC3c1ccccc1 (stereo unspecified) | 12 | 3.9 | 42.4 | 14.0 | 34
O=C(Cn1cccc1C(=O)c1ccccc1)NCc1ccco1 | 33 | 14.2* | 29.9 | 21.6 | 14
c1ccc(CCNc2ccnc3cc4ccccc4cc23)cc1 | 17 | -2.5 | -83.2 | 57.5* | 6
CCOc1ccc2ccccc2c1/C=C\c1nc(O)c([N+](=O)[O-])c(=O)[nH]1 | . | . | -25.2 | 5.3 | .
CCOc1ccc2[nH]c(=O)c(C(c3nnnn3C3CCCCC3)N3CCc4ccccc4C3)cc2c1 (stereo unspecified) | . | . | 24.3 | 9.0 | .
Cc1cccc2cc(C#N)c(SCC(=O)N3c4ccccc4CC3C)nc12 (stereo unspecified) | . | . | 18.3 | 26.0 | .
CC1=C/C(=N\OS(=O)(=O)c2ccccc2)C(C)=CC1=O | 8 | -0.5 | -24.0 | 132.8* | 8
O=C(Cn1cnc2ccccc21)OCC(=O)N1CCCc2ccccc21 | 253* | -4.0 | -13.1 | . | 7
CN1C(C(=O)Nc2ccccn2)=C(O)c2ccccc2S1(=O)=O | 21 | 6.2 | 53.5 | 13.1 | 9
